# Activity calls are given as the source filed them. How the source made its calls: active means hit-call score of the fitted dose curve at least 0.9, where 1 is the maximum; inactive means score below 0.9.
# Assay: CCTE_Simmons_MITO_max_resp_rate: CCTE's HepG2 Seahorse XF Respirometric Screening Assay at Maximal Respiratory State [uncoupled], Simmons Lab (AID 2284002)
# Conditions: actives raise or lower the signal
# Method: CCTE_Simmons_MITO is cell-based, respirometric assay using HepG2 cells and a Seahorse XF Analyzer to measure oxygen consumption rates over four temporal phases spanning a total of 72 minutes: pre-injection (pre-treatment), basal (following test compound injection), maximal (following FCCP uncoupler injection), and inhibited (following rotenone/antimycin A injection)CCTE_Simmons_MITO_max_resp_rate is one of 4 assay components calculated from the CCTE_Simmons_MITO assay. It is designed to make measurements of maximal respiration using a form of respirometric reporter, as detected with […] signals by Seahorse XF96 technology. Data from the assay component CCTE_Simmons_MITO_max_resp_rate was analyzed at the endpoint, CCTE_Simmons_MITO_max_resp_rate_OCR, with bidirectional fitting relative to DMSO as the negative control and baseline of activity. Using a type of respirometric reporter, measures of maximal respiration for gain or loss-of-signal activity can be used to understand cellular oxygen consumption as it relates to cellular respiration. To generalize the intended target to other relatable targets, this assay endpoint is annotated to the mitochondria intended target family, where the subfamily is respiration.
# Test chemicals were administered as a titrated series of 7 concentrations from 125 nM up to 100 uM [final] prior to kinetic endpoint detection at 6 minute intervals [3 min mix followed by 3 minutes measure] for 72 minutes. Three biological replicates of technical singles were run for every chemical concentration tested. Dimethylsulfoxide [DMSO] was used as the vehicle control. The electron transport chain inhibitor fenpyroximate was used as the positive control for decreased basal respiration and was administered as a titrated series of 6 concentrations from 250 nM up to 2.75 uM [final] with technical triplicates for the top concentration only. The uncoupler 2,4-dintirophenol was used as the positive control for increased basal respiration and was administered as a titrated series of 6 concentrations from 938 nM up to 40 uM [final] with technical triplicates for the top concentration only. A Seahorse XF Analzyer is required to measure the response.
Structure (SMILES),AC50,outcome
CCC(C)(C)c1ccc(O)c(C(C)(C)CC)c1,78.2 µM (active),
CCCCCCCCc1ccc(O)cc1,39.5 µM (active),
O=C(Nc1ccc2[nH]ccc2c1)c1cc2cc(F)ccc2n1Cc1cccc(F)c1,,inactive
CC(C)(C)CC(C)(C)c1ccc(O)cc1,27.7 µM (active),
C[C@]12CCC(=O)C[C@@H]1CC[C@@H]1[C@@H]2CC[C@]2(C)[C@@H](O)CC[C@@H]12,,inactive
CC(C)(c1ccccc1)c1ccc(O)c(C(C)(C)c2ccccc2)c1,50 µM (active),
O=C1C2(Cl)C3(Cl)C4(Cl)C(Cl)(Cl)C5(Cl)C3(Cl)C1(Cl)C5(Cl)C24Cl (stereo not drawn),35.8 µM (active),
CC(=O)[O][Hg][c]1ccccc1,13.1 µM (active),
C=C(C)C(=O)[O][Sn]([CH2]CCC)([CH2]CCC)[CH2]CCC,5.4 µM (active),
O=[N+]([O-])c1ccc(O)c([N+](=O)[O-])c1,,inactive
O=C(O)C(F)(F)C(F)(F)C(F)(F)C(F)(F)C(F)(F)C(F)(F)C(F)(F)C(F)(F)C(F)(F)C(F)(F)F,,inactive
CCOP(=S)(OCC)Oc1nc(Cl)c(Cl)cc1Cl,,inactive
COc1cc(-c2ccc(N)c(OC)c2)ccc1N,,inactive
